Assay results reported in the supplement of paper PMC9023506.
Where a name gives a salt, the structure may show the parent alone.

Tested on: Danio rerio larvae (5 dpf)
Experiment: startle response to 20-s acoustic pulses, difference vs DMSO (percentage points (treated minus DMSO)); higher = more of the behaviour than the DMSO vehicle control
Settings: 10 µM; exposure time: 3 h pre-incubation + 3 h imaging
Protocol: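 5-dpf wild-type zebrafish larvae were imaged in 96-well plates. They were treated with 190 Tocris FDA-approved drugs at 10 µM (1 µl/ml DMSO) for 3 h before and 3 h during imaging at 28.5 °C, 48 larvae per drug. Automated image analysis gave % time moving and optomotor responses. Values are drug group mean minus DMSO vehicle mean (n=844), in percentage points, for 10 behaviours.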

| SMILES | startle response to 20-s acoustic pulses |
| --- | --- |
| CC(C)C[C@H]1C(=O)N2CCC[C@H]2[C@]2(O)O[C@](NC(=O)[C@@H]3C=C4c5cccc6[nH]c(Br)c(c56)C[C@H]4N(C)C3)(C(C)C)C(=O)N12 [Bromocriptine mesylate] | -8.49 |
| N[C@@H]1C[C@H]1c1ccccc1 [Tranylcypromine hydrochloride] | -9.81 |
| CC[C@@H](C(N)=O)N1CCCC1=O [Levetiracetam] | 1.64 |
| COc1ccc(C(CN(C)C)C2(O)CCCCC2)cc1 (configuration not stated) [Venlafaxine hydrochloride] | -5.93 |
| C=CCN1C[C@H](C(=O)N(CCCN(C)C)C(=O)NCC)C[C@@H]2c3cccc4[nH]cc(c34)C[C@H]21 [Cabergoline] | -8.7 |
| CC(O)(CS(=O)(=O)c1ccc(F)cc1)C(=O)Nc1ccc(C#N)c(C(F)(F)F)c1 (configuration not stated) [Bicalutamide] | 0.332 |
| CCN(C)C(=O)Oc1cccc([C@H](C)N(C)C)c1 [Rivastigmine tartrate] | 5.58 |
| CN1C[C@H](C(=O)N[C@]2(C)O[C@@]3(O)[C@@H]4CCCN4C(=O)[C@H](Cc4ccccc4)N3C2=O)C[C@@H]2c3cccc4[nH]cc(c34)C[C@H]21 [Dihydroergotamine mesylate] | 5.17 |
| C=C1C[C@@H]2[C@H](CC[C@]3(C)C(=O)CC[C@@H]23)[C@@]2(C)C=CC(=O)C=C12 [Exemestane] | 2.55 |
| Cc1cccc([C@H](C)c2c[nH]cn2)c1C [Dexmedetomidine hydrochloride] | 6.09 |
| COc1cc2c(cc1OC)C1CC(=O)C(CC(C)C)CN1CC2 (configuration not stated) [Tetrabenazine] | -5.81 |
| O=c1[nH]c2ccccc2n1C1CCN(CCCC(c2ccc(F)cc2)c2ccc(F)cc2)CC1 [Pimozide] | 2.42 |
